Measured values: the supplement of paper PMC10849652
Targets with a hit are over-represented here; the source holds about 8,800 in all. About 0.5% of all pairs of compound and target were hits.

Assays:
Assay in all cases: log2 fold change, soluble protein after heating vs DMSO (PISA); higher = thermal stabilisation; K562 lysate, 10 uM; active = over 0.2 and 3.5 SD of the protein, either way, in both replicates (recomputed)
[1] = compound: C#Cc1cccc(Nc2ncnc3cc(OCCOC)c(OCCOC)cc23)c1 [erlotinib]
Procedure, shortened: (§1)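 K562 pellets were dounce-homogenised in PBS pH 7.4 containing 1 mM MgCl2, and the crude extract, at 1 mg/mL protein, was exposed to 10 μM compound for 30 min. Aliquots were heated for 3 min across 48°C-58°C, pooled, brought to 0.5% NP-40 at 4°C and spun at 21,000xg for 90 min, with the supernatant taken as soluble protein. TMTpro 16plex LC-MS/MS with equalised channel sums quantified that protein. Values are log-two fold changes in thermal stability relative to solvent controls, taken from duplicates.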

[2] = compound: C/C(=N\NC(=O)C1=CC(=CC=C1)S(=O)(=O)N2CCOCC2)/C3=C(C=CC(=C3)Cl)O
Procedure, shortened: as §1

[3] = compound: C1=CC(=CC=C1C2=NC3=C(N2)C=C(C=C3)C(=O)N)OC4=CC=C(C=C4)Cl
Procedure, shortened: as §1

[4] = compound: C1=CC2=C(C=CC(=C2)/C=C\3/C(=O)NC(=NCC4=CC=CS4)S3)N=C1
Procedure, shortened: as §1

[5] = compound: C1=CC2=NC=CN=C2C=C1/C=C/3\C(=O)NC(=O)S3
Procedure, shortened: as §1

[6] = compound: C1=CC=C(C=C1)C2=NC(=C(N2)C3=CC=NC=C3)C4=CC(=C(C=C4)Cl)O
Procedure, shortened: as §1

[7] = compound: C1=CC=C2C(=C1)C3=NNC4=CC=CC(=C43)C2=O
Procedure, shortened: as §1

[8] = compound: C1CCN(C1)C(=O)NC2=CC=CC(=C2)NC3=NC=C(C(=N3)NCCC4=CN=CN4)Br
Procedure, shortened: as §1

[9] = compound: C1CN(CCC1(CC2=CC=C(C=C2)Cl)N)C3=NC=NC4=C3C=CN4
Procedure, shortened: as §1

[10] = compound: C1COCCN1CCN2C3=CC=CC=C3N=C2NC(=O)C4=CC(=CC=C4)[N+](=O)[O-] [IRAK-1-4 Inhibitor I]
Procedure, shortened: as §1

[11] = compound: C=CC(=O)N1CCC[C@@H](n2nc(-c3ccc(Oc4ccccc4)cc3)c3c(N)ncnc32)C1 [ibrutinib]
Procedure, shortened: as §1

[12] = compound: CC(=O)c1cnc2ccc(-c3cc(Cl)c(O)c(Cl)c3)nc2c1N[C@H]1CC[C@H](CN(C)C)CC1
Procedure, shortened: as §1

[13] = compound: CC(C)(C)Cn1c(N)nc2ccc(-c3[nH]c(C(C)(C)C)nc3-c3ccc(F)cc3)nc21 [ralimetinib]
Procedure, shortened: as §1

[14] = compound: CC(C)(O)CC(=O)NCCn1ccc2ncnc(Nc3ccc(Oc4cccc(C(F)(F)F)c4)c(Cl)c3)c21
Procedure, shortened: as §1

[15] = compound: CC(C)C1=C2N=C(C=C(N2N=C1)NCC3=CC=CC=C3)NCCCCCCN
Procedure, shortened: as §1

[16] = compound: CC1=C(C(CC(=O)N1)C2=CC=C(C=C2)C(F)(F)F)C(=O)NC3=C(C=C4C(=C3)C=NN4)F
Procedure, shortened: as §1

[17] = compound: CC1=C(C2=C(C=C1)C(=O)C3=CC=CC=C3N2CCCN)C
Procedure, shortened: as §1

[18] = compound: CC1=C(C=C(C=C1)NC(=O)C2=CC(=CC=C2)C(C)(C)C#N)NC3=CC4=C(C=C3)N=CN(C4=O)C
Procedure, shortened: as §1

[19] = compound: CC1=C(C=C(C=C1)NC(=O)C2=CC(=CC=C2)N(C)C)NC(=O)C3=CC=C(C=C3)O
Procedure, shortened: as §1

[20] = compound: CC1=CC=C(C=C1)SC2=C3C=C(SC3=CN=C2)C(=O)N
Procedure, shortened: as §1

Measured: log2 fold change

TPST2 (UniProt O60704)
Sequence of UniProt O60704 (O60704 whole entry, looked up): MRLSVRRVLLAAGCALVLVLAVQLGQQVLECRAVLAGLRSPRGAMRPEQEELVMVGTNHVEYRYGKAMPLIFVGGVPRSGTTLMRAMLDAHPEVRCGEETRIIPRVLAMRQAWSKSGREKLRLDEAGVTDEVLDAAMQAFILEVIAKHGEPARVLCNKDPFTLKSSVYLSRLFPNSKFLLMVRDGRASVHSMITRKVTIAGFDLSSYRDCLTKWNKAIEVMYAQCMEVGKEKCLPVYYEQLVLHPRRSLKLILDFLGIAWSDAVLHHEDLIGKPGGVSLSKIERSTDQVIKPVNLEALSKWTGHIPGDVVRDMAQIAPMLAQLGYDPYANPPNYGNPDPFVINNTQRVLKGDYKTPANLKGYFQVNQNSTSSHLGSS
inactive: [1] -0.064 | [2] -0.062 | [3] 0.042 | [4] 0.049 | [5] -0.002 | [6] -0.016 | [7] -0.06 | [8] 0.015 | [9] 0.032 | [10] -0.038 | [11] -0.098 | [12] -0.036 | [13] 0.006 | [14] 0.019 | [15] -0.08 | [16] 0.039 | [17] -0.06 | [18] -0.039 | [19] -0.036 | [20] -0.08

TUBA4A (UniProt P68366)
Sequence of UniProt P68366 (P68366 whole entry, looked up): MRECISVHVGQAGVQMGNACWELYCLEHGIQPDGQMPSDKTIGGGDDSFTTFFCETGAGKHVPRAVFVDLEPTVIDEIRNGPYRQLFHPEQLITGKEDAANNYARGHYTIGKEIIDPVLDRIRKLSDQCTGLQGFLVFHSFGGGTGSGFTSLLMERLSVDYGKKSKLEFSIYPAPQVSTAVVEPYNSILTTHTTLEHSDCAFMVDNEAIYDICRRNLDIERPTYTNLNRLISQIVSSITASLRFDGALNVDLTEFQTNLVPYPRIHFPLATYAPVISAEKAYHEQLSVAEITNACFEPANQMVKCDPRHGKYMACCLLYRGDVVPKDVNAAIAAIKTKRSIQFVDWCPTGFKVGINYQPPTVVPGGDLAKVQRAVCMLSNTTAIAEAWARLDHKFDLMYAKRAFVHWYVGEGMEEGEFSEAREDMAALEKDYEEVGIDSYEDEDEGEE
inactive: [1] 0.074 | [2] 0.019 | [3] -0.017 | [4] -0.034 | [5] -0.01 | [6] -0.036 | [7] -0.017 | [8] 0 | [9] 0.036 | [10] 0.032 | [11] -0.012 | [12] 0.023 | [13] 0.012 | [14] 0.017 | [15] 0.023 | [16] -0.031 | [17] -0.013 | [18] 0.017 | [19] -0.017 | [20] 0.012

TGOLN2 isoform 7 (UniProt O43493)
Sequence of UniProt O43493 (O43493 whole entry, looked up): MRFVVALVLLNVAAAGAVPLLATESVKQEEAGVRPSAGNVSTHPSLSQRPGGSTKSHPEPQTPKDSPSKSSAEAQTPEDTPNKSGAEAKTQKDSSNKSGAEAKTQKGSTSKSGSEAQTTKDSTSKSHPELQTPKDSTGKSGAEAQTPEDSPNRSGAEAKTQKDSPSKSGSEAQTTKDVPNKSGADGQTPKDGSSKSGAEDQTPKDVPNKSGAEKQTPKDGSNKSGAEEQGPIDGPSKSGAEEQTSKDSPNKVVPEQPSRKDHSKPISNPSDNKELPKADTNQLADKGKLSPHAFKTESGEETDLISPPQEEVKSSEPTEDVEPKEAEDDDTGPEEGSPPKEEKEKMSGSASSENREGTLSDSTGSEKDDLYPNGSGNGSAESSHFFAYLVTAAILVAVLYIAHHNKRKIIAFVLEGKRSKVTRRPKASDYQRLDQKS
inactive: [1] -0.108 | [2] 0.007 | [3] 0 | [4] 0.022 | [5] -0.036 | [6] -0.021 | [7] 0.012 | [8] -0.025 | [9] 0.011 | [10] 0.029 | [11] -0.023 | [12] 0.013 | [13] -0.065 | [14] -0.058 | [15] 0.003 | [16] 0.009 | [17] 0.005 | [18] -0.033 | [19] 0.051 | [20] -0.013

TPX2 (UniProt Q9ULW0)
inactive: [1] -0.014 | [2] -0.008 | [3] 0.032 | [4] -0.022 | [5] -0.013 | [6] 0.019 | [7] 0.001 | [8] -0.005 | [9] -0.026 | [10] 0.006 | [11] 0.024 | [12] -0.01 | [13] 0.003 | [14] -0.006 | [15] 0.036 | [16] -0.005 | [17] -0.008 | [18] 0.062 | [19] 0.001 | [20] -0.01

TRAPPC6A isoform 2 (UniProt O75865)
Sequence of UniProt O75865 (O75865 whole entry, looked up): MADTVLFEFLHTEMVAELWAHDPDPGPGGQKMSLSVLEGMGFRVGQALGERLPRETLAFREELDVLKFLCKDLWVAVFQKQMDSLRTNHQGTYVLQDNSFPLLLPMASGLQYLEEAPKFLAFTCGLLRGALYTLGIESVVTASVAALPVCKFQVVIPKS
inactive: [1] 0.018 | [2] 0.095 | [3] 0.002 | [4] 0.049 | [5] -0.055 | [6] -0.016 | [7] -0.005 | [8] 0.154 | [9] 0.095 | [10] 0.047 | [11] -0.023 | [12] -0.011 | [13] -0.027 | [14] -0.037 | [15] -0.031 | [16] -0.052 | [17] 0.012 | [18] 0.008 | [19] 0.004 | [20] -0.062

TRIM33 (UniProt H0Y612)
inactive: [1] -0.006 | [2] -0.002 | [3] 0.05 | [4] -0.126 | [5] -0.071 | [6] -0.01 | [7] -0.009 | [8] -0.065 | [9] -0.023 | [10] 0.176 | [11] 0.016 | [12] -0.003 | [13] 0.135 | [14] -0.084 | [15] 0.068 | [16] -0.099 | [17] -0.004 | [18] -0.031 | [19] -0.009 | [20] -0.012

TRIM11 (UniProt Q96F44)
Sequence of UniProt Q96F44 (Q96F44 whole entry, looked up): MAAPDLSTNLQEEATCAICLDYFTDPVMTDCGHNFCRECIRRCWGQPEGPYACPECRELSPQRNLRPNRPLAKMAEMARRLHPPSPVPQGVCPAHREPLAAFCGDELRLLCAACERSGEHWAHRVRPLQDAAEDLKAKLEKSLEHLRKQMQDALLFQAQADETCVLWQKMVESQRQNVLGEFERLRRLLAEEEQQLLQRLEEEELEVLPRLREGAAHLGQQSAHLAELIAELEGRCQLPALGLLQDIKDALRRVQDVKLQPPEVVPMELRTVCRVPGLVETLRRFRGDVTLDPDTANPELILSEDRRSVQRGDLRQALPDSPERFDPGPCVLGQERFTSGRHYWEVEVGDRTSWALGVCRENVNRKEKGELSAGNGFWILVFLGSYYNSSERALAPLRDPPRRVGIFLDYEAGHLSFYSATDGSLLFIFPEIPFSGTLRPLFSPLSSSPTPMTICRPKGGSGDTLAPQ
inactive: [1] 0.005 | [2] -0.012 | [3] -0.008 | [4] -0.002 | [5] 0.012 | [6] -0.018 | [7] -0.032 | [8] -0.046 | [9] 0.002 | [10] 0.043 | [11] 0.008 | [12] 0.05 | [13] -0.009 | [14] -0.049 | [15] -0.011 | [16] -0.067 | [17] -0.04 | [18] 0.005 | [19] -0.014 | [20] 0.036

TOE1 (UniProt Q96GM8)
inactive: [1] -0.035 | [2] -0.064 | [3] 0.006 | [4] 0.036 | [5] 0.054 | [6] -0.021 | [7] -0.024 | [8] 0 | [9] -0.035 | [10] -0.021 | [11] 0.011 | [12] -0.001 | [13] 0.007 | [14] 0.003 | [15] 0.008 | [16] -0.061 | [17] -0.023 | [18] -0.02 | [19] 0.014 | [20] 0.011

TRIM44 (UniProt Q96DX7)
Sequence of UniProt Q96DX7 (Q96DX7 whole entry, looked up): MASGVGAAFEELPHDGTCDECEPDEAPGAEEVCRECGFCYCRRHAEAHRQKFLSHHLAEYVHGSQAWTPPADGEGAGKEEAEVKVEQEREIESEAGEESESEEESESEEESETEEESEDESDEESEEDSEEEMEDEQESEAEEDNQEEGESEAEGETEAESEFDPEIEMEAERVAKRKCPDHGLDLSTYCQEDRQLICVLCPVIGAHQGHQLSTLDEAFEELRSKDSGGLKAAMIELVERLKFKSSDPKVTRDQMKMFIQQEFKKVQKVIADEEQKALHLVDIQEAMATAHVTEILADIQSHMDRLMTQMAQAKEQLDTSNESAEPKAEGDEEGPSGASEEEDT
inactive: [1] -0.066 | [2] 0.067 | [3] -0.016 | [4] -0.037 | [5] 0.057 | [6] -0.013 | [7] -0.038 | [8] 0.053 | [9] 0.072 | [10] 0.043 | [11] 0.031 | [12] 0.124 | [13] 0.032 | [14] -0.013 | [15] -0.037 | [16] -0.021 | [17] -0.004 | [18] -0.044 | [19] 0.022 | [20] 0.086

TGFBRAP1 (UniProt Q8WUH2)
Sequence of UniProt Q8WUH2 (Q8WUH2 whole entry, looked up): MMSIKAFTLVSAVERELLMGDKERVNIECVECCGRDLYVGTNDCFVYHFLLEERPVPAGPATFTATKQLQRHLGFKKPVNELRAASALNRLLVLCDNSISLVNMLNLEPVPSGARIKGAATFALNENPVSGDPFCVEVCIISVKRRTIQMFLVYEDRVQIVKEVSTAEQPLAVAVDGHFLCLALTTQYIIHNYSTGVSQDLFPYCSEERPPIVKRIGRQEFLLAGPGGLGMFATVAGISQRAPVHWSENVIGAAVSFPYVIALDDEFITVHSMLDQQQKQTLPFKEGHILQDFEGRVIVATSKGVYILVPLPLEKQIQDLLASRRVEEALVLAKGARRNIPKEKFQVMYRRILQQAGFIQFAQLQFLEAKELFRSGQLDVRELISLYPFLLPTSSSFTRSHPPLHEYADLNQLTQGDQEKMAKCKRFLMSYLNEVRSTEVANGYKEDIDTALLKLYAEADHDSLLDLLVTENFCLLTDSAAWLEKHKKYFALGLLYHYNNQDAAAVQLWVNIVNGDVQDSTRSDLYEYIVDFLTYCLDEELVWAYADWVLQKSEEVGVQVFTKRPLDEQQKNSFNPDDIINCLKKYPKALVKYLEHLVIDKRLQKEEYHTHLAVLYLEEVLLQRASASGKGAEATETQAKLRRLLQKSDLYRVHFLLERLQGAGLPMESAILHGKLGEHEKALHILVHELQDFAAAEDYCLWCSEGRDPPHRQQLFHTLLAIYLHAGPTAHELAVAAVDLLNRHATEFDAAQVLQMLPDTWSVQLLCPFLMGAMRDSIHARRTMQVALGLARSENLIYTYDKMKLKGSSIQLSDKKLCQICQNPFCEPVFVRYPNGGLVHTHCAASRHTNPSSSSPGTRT
inactive: [1] 0.015 | [2] 0.057 | [3] -0.016 | [4] -0.002 | [5] -0.018 | [6] -0.02 | [7] -0.056 | [8] 0.023 | [9] 0.006 | [10] -0.026 | [11] 0.002 | [12] 0.022 | [13] 0.011 | [14] 0.025 | [15] -0.014 | [16] 0.007 | [17] 0.015 | [18] -0.005 | [19] 0.009 | [20] -0.012

UBE4A isoform 2 (UniProt Q14139)
Sequence of UniProt Q14139 (Q14139 whole entry, looked up): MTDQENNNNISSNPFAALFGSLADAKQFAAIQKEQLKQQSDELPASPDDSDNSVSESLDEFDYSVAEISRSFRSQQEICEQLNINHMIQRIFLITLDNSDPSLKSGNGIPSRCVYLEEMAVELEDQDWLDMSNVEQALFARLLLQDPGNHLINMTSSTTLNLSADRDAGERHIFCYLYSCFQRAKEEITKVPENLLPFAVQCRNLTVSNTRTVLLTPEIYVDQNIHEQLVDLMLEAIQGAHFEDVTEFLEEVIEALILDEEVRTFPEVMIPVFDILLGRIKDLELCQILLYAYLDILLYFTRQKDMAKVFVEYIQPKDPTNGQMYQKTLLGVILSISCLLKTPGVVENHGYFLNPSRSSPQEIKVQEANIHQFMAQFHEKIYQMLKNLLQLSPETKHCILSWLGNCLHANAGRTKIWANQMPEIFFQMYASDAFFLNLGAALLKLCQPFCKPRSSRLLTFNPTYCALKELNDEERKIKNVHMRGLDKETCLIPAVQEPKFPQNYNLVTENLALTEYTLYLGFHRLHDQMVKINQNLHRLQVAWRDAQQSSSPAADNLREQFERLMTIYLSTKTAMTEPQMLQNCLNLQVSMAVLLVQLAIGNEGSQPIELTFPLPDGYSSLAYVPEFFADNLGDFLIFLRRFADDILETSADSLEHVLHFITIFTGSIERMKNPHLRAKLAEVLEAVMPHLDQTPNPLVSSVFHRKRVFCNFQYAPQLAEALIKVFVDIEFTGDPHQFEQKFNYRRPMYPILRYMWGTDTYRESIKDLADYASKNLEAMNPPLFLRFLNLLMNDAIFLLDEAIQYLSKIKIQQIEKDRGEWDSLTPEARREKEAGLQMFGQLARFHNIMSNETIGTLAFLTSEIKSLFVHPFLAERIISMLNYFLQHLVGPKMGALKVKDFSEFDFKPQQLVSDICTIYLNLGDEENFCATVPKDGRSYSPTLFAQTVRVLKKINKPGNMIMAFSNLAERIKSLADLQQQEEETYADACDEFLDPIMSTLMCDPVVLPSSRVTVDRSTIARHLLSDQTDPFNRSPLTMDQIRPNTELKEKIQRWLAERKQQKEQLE
inactive: [1] 0.031 | [2] 0.091 | [3] 0.023 | [4] 0.013 | [5] -0.023 | [6] -0.021 | [7] -0.082 | [8] -0.028 | [9] 0.035 | [10] 0.004 | [11] -0.025 | [12] 0.018 | [13] 0.038 | [14] -0.038 | [15] -0.023 | [16] 0.03 | [17] 0.019 | [18] -0.009 | [19] 0.034 | [20] -0.009

TMPO (UniProt P42167)
Sequence of UniProt P42167 (P42167 whole entry, looked up): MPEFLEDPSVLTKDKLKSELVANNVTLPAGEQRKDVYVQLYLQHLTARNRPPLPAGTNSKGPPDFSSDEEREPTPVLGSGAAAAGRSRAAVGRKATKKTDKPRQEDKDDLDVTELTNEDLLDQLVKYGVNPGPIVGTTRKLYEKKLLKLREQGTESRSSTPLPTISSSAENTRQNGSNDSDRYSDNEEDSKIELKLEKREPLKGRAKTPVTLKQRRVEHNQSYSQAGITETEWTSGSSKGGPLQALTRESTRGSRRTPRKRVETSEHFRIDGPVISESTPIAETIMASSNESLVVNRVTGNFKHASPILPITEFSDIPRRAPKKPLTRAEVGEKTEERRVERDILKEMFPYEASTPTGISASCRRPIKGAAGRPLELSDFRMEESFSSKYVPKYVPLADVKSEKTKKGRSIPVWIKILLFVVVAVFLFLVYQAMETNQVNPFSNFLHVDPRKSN
inactive: [1] -0.016 | [2] 0.021 | [3] -0.021 | [4] -0.027 | [5] 0.014 | [6] -0.029 | [7] -0.073 | [8] -0.019 | [9] -0.032 | [10] -0.002 | [11] -0.003 | [12] 0.009 | [13] 0.018 | [14] -0.001 | [15] -0.044 | [16] 0.006 | [17] 0.005 | [18] -0.043 | [19] -0.006 | [20] -0.064

TPM1 isoform 4 (UniProt P09493)
Sequence of UniProt P09493 (P09493 whole entry, looked up): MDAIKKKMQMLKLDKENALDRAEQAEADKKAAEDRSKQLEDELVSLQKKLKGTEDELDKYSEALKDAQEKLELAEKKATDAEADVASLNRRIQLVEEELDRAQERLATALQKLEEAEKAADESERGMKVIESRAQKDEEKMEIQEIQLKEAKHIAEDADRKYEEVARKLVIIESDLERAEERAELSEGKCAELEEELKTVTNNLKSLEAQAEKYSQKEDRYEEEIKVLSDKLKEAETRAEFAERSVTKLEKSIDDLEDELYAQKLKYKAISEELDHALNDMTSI
inactive: [1] -0.126 | [2] -0.004 | [3] 0.005 | [4] 0.018 | [5] 0.114 | [6] -0.026 | [7] -0.015 | [8] 0.014 | [9] -0.052 | [10] -0.009 | [11] -0.019 | [12] 0.009 | [13] 0.001 | [14] -0.011 | [15] -0.024 | [16] -0.011 | [17] 0.062 | [18] 0.011 | [19] -0.022 | [20] 0.001

UBR5 (UniProt O95071)
inactive: [1] 0.005 | [2] -0.029 | [3] -0.024 | [4] -0.002 | [5] -0.012 | [6] -0.013 | [7] -0.033 | [8] -0.001 | [9] 0.007 | [10] 0.001 | [11] -0.001 | [12] -0.005 | [13] 0.01 | [14] -0.028 | [15] -0.005 | [16] 0.004 | [17] -0.011 | [18] 0.013 | [19] 0.016 | [20] 0.018

TSFM (UniProt P43897)
inactive: [1] -0.013 | [2] 0.009 | [3] -0.035 | [4] -0.003 | [5] -0.002 | [6] 0.017 | [7] -0.063 | [8] 0.024 | [9] 0.034 | [10] -0.024 | [11] 0.004 | [12] -0.05 | [13] 0.03 | [14] 0.026 | [15] 0.015 | [16] -0.024 | [17] -0.003 | [18] 0.116 | [19] 0.017 | [20] -0.063

TMEM87A (UniProt Q8NBN3)
inactive: [1] -0.015 | [2] -0.021 | [3] 0.01 | [4] 0.037 | [5] -0.02 | [6] -0.02 | [7] -0.027 | [8] 0.031 | [9] -0.004 | [10] -0.028 | [11] -0.002 | [12] 0.019 | [13] -0.031 | [14] -0.035 | [15] -0.075 | [16] -0.017 | [17] -0.02 | [18] 0.016 | [19] 0.004 | [20] -0.02
